PubChem BioAssay AID1159580 (chemical genetic matrix, 2015)
Screen size: about 5,500 compounds; about 2,000 (36%) were called active. About 18% were inconclusive and are not listed. Cut-off read from the data, not from the text of the source: active = normalized growth mostly below about 0.91 (no sharp cut-off); inconclusive = no clear call, values can overlap the other calls; inactive = mostly above about 0.92. The list shows a part of the results.

Assay: chemical genetic growth profiling, strain panel (AID 1159580);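 note: tested at 20 µM; growth read once vehicle control cultures reached saturation at 30 °C; 1 = growth at the plate median or of vehicle wells; lower values mean less growth of the strain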
Conditions: S. cerevisiae deletion strains, growth OD

Measured: normalized growth

C=CCCCCCCCCCCCC(O)CC(O)CO (centres undefined)
inactive: locus YAL013W, strain DEP1, hits give low values 0.952 | locus YAL021C, strain ccr4, hits give low values 0.987 | locus YAL026C, strain drs2, hits give low values 1.01 | locus YAL030W, strain snc1, hits give low values 1 | locus YBL061C, strain skt5, hits give low values 1 | locus YBR009C, strain hhf1, hits give low values 1 | locus YBR023C, strain chs3, hits give low values 1 | locus YBR171W, strain sec66, hits give low values 0.986 | locus YBR229C, strain ROT2, hits give low values 0.974 | locus YBR231C, strain swc5, hits give low values 0.997 | locus YBR279W, strain paf1, hits give low values 0.981 | locus YCL011C, strain gbp2, hits give low values 0.992 | locus YCL016C, strain dcc1, hits give low values 0.987 | locus YCL029C, strain bik1, hits give low values 0.968 | locus YCL061C, strain MRC1, hits give low values 0.985 | locus YCL069W, strain vba3, hits give low values 0.991 | locus YCR088W, strain abp1, hits give low values 0.99 | locus YDL005C, strain med2, hits give low values 0.987 | locus YDL040C, strain nat1, hits give low values 0.998 | locus YDL074C, strain BRE1, hits give low values 0.82 | locus YDL101C, strain DUN1, hits give low values 0.949 | locus YDL134C, strain PPH21, hits give low values 0.951 | locus YDL185W, strain tfp1, hits give low values 0.989 | locus YDL192W, strain arf1, hits give low values 0.921 | locus YDR001C, strain nth1, hits give low values 0.987 | locus YDR069C, strain doa4, hits give low values 1.01 | locus YDR137W, strain rgp1, hits give low values 1.01 | locus YDR150W, strain NUM1, hits give low values 0.992 | locus YDR159W, strain sac3, hits give low values 0.99 | locus YDR162C, strain NBP2, hits give low values 0.948 | locus YDR195W, strain ref2 1.01 | locus YDR297W, strain sur2, hits give low values 0.996 | locus YDR334W, strain swr1, hits give low values 1 | locus YDR335W, strain msn5, hits give low values 0.998 | locus YDR388W, hits give low values 0.98 | locus YDR392W, strain spt3, hits give low values 0.918 | locus YEL003W, strain gim4, hits give low values 0.993 | locus YEL037C, strain rad23, hits give low values 1.01 | locus YEL061C, strain CIN8 (second series), hits give low values 0.994 | locus YEL061C, strain CIN8, hits give low values 0.962 | locus YER015W, strain faa2, hits give low values 0.99 | locus YER016W, strain bim1, hits give low values 0.997 | locus YER110C, hits give low values 0.969 | locus YER111C, strain swi4, hits give low values 0.991 | locus YER155C, strain BEM2 (second series), hits give low values 0.986 | locus YER155C, strain BEM2, hits give low values 0.97 | locus YFR010W, strain ubp6, hits give low values 1 | locus YGL078C, strain dbp3, hits give low values 0.967 | locus YGL167C, strain pmr1, hits give low values 0.998 | locus YGL173C, strain kem1, hits give low values 0.996 | locus YGL227W, strain vid30, hits give low values 0.981 | locus YGL240W, strain doc1, hits give low values 0.993 | locus YGL248W, strain PDE1, hits give low values 0.927 | locus YGL253W, strain hxk2, hits give low values 1 | locus YGR229C, strain SMI1, hits give low values 0.947 | locus YGR252W, strain gcn5, hits give low values 0.785 | locus YHR013C, strain ard1, hits give low values 0.966 | locus YHR027C, strain rpn1, hits give low values 0.995 | locus YHR030C, strain SLT2, hits give low values 0.974 | locus YHR094C, strain hxt1, hits give low values 0.985 | locus YHR142W, strain chs7, hits give low values 1.01 | locus YHR200W, strain rpn10, hits give low values 0.961 | locus YIL073C, strain SPO22, hits give low values 0.992 | locus YIL125W, strain kgd1, hits give low values 0.977 | locus YIR030C, strain dcg1, hits give low values 0.942 | locus YJL092W, strain hpr5, hits give low values 0.992 | locus YJL095W, strain BCK1 (second series), hits give low values 0.99 | locus YJL095W, strain BCK1, hits give low values 0.937 | locus YJL115W, strain asf1, hits give low values 0.993 | locus YJL129C, strain trk1, hits give low values 0.985 | locus YJL134W, strain LCB3, hits give low values 0.995 | locus YJL154C, strain vps35, hits give low values 0.987 | locus YJL164C, strain tpk1, hits give low values 0.997 | locus YJL166W, strain qcr8, hits give low values 0.99 | locus YJL168C, strain set2, hits give low values 0.974 | locus YJL187C, strain SWE1 (second series), hits give low values 0.913 | locus YJL187C, strain SWE1, hits give low values 0.996
active: locus YBR021W, strain FUR4, hits give low values 0.751 | locus YDL035C, strain GPR1, hits give low values 0.822 | locus YDR101C, strain arx1, hits give low values 0.899 | locus YDR318W, strain mcm21, hits give low values 0.872 | locus YDR502C, strain sam2, hits give low values 0.912 | locus YER167W, strain BCK2, hits give low values 0.872 | locus YGL086W, strain mad1, hits give low values 0.875 | locus YGR078C, strain PAC10, hits give low values 0.832 | locus YGR135W, strain pre9, hits give low values 0.887 | locus YHR079C, strain IRE1 (second series), hits give low values 0.883 | locus YHR129C, strain ARP1, hits give low values 0.903 | locus YIL066C, strain RNR3, hits give low values 0.784
